For orientation: inhibition means the change of the read-out against control, counted positive when it falls.

About 19,000 (20%) of roughly 96,000 compounds were called active. The list is a sample of the results. A number with no mark means an inactive call.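 The calls were made as follows: active = blocking of liver enzyme CYP2C9 beyond about 50% at 5 µM (limit read from the data); inactive = the rest.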

This assay deals with Cytochrome P450 2C9 (Homo sapiens) (UniProt P11712). As to the kind of experiment: blockers of cytochrome P450 2C9 activity – biochemical, luminescence, ADME assay, primary screen (AID 777). The settings on record: CYP2C9 Supersomes, luciferin-H conversion, at 5 µM, active compounds read high.
Sequence of Cytochrome P450 2C9 (Homo sapiens) (P11712 whole entry, looked up): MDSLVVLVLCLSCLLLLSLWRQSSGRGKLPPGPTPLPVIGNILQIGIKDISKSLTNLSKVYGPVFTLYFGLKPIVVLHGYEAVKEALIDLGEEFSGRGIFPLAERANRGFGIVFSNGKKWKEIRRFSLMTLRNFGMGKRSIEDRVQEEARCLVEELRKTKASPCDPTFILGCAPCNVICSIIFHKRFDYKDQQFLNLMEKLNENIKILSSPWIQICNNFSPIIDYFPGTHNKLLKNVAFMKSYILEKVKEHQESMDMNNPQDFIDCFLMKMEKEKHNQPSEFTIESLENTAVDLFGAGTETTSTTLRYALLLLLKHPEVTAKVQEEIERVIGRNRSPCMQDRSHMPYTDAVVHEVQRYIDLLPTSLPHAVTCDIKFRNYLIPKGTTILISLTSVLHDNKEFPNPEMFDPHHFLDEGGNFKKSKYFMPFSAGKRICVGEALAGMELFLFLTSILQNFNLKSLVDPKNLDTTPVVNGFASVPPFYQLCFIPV
As for `Cc1cc(N2CCCC2=O)cc(C)c1S(N)(=O)=O`, the inhibition was -21.5%. For the compound `NC(=S)c1ccc(C(N)=S)o1`, the inhibition was 23.3%. With `CCOc1cc(S(=O)(=O)NCc2ccc3c(c2)OCO3)ccc1F`, the inhibition is 61% (active). For `CC(C)c1nc2ccc(C(=O)O)cc2[nH]1`, the inhibition is 5.8%. For `Cc1ccc(C(=O)COc2cccc(NC(=O)c3ccco3)c2)cc1`, the inhibition was 32.1%. In the case of `N/C(=N\OC(=O)Nc1ccc(Cl)c(Cl)c1)c1ncc(C(F)(F)F)cc1Cl` it was -6.7%.

As for `CCN(CC)c1ccc(/C=N/Nc2nc(C)cc(=O)[nH]2)cc1`, the inhibition is -21.5%. The value for `COC(=O)c1sc(=S)n(-c2ccc(Cl)cc2)c1C` was 40.2%; that for `O=S(=O)(/N=C(/Nc1ccccn1)c1ccccc1)c1ccc(Cl)cc1` was 29%; that for `CC(=O)OCc1cc2cc(C)ccc2[nH]c1=O` was -8%.

`O=C(CCNS(=O)(=O)c1ccccc1C(F)(F)F)NCc1ccc2c(c1)OCO2`: the inhibition is 78.1% (active). For `COc1ccc(OC)c(CNC(=O)C2CCCN(c3nc4ccccc4o3)C2)c1` (stereo not given), the inhibition is 44.8%. Consider `CCN1C(=O)CS/C1=N\c1nccs1`, for which the inhibition was 17.8%. Consider `c1ccc2c(CSCc3nc4ccccc4[nH]3)cccc2c1`, for which the inhibition was 85.1% (active). In the case of `COc1cc2[nH]c(=O)n(CCC(=O)NC3CCN(Cc4ccccc4)CC3)c(=O)c2cc1OC` it was -15.4%. Regarding `CCCC(=O)C1CCN(Cc2ccccc2)CC1`, the inhibition is -8.7%.

As for `CC(=O)Nc1ccc(C(=O)CSc2nnc(Cc3ccccc3)o2)cc1`, the inhibition was 33.3%. For the compound `O=C(CSc1nnc(-c2cccs2)n1Cc1ccccc1)N1CCc2ccccc2C1`, the inhibition was 48%. The value for `CN(CCCNC(=O)CN1C(=O)CC(C)(C)S(=O)(=O)c2ccccc21)C1CCCCC1` was 9.9%. The value for `Fc1ccc2nc(-c3ccccc3)nc(SCc3nnc(-c4ccccc4)o3)c2c1` was 76.7% (active). In the case of `Cc1cc(C)cc(N(C(C)C(=O)Nc2c(C)n(C)n(-c3ccccc3)c2=O)S(C)(=O)=O)c1` (stereo not given) it was 16.6%. As for `S=C1NC(c2ccccc2)=NCN1c1ccc(Br)cc1`, the inhibition was 19.4%. As for `CCOc1ccc(NC(=O)CCS(=O)(=O)c2ccc3c(c2)CCCN3C(=O)CC)cc1`, the inhibition was -0.4%.

`Cc1ccc(F)cc1NC(=O)c1cccc(N(C)C)c1`: the inhibition was -1.6%. In the case of `O=C1c2ccccc2C(=O)N1Cc1cc(-c2ccccc2Cl)no1` it was -135%; in that of `Cc1cc(N)n2nc(-c3ccc(C(C)(C)C)cc3)cc2n1`, 38.3%; in that of `CC(C)CCNC(=O)CN(C(=O)Cn1nnc(-c2ccc(F)cc2)n1)C1CCCC1`, 17.3%. In the case of `O=C(Cn1nnc(-c2ccccc2)n1)NCc1ccccc1` it was -11.3%.

Regarding `O=C1CSC(c2ccc(Cl)cc2)N1` (stereo not given), the inhibition is -1%. For the compound `COc1ccc(N2C(=O)CN=C2Nc2cccc(C)c2C)cc1OC`, the inhibition was 10.9%. The value for `O=C(OCc1cc2ccccc2[nH]c1=O)c1cccnc1` was 12.7%.

In the case of `COC(=O)CN1C(=O)C(O)=C(C(C)=O)C1c1ccc([N+](=O)[O-])cc1` (stereo not given), the inhibition was 3.5%.

On to `Cc1onc(-c2ccccc2)c1C(=O)N1CCOCC1`, for which the inhibition was -1.3%. As to `COc1ccc(NC(=O)CC2COc3ccccc3O2)c(OC)c1` (stereo not given), the inhibition is 5.9%. In the case of `CN(CCc1ccccn1)S(=O)(=O)c1ccc2c3c(cccc13)C(=O)N2` it was 70.5% (active); in that of `CC(=O)c1cccc(NC(=O)N2CCCC2C(=O)NCCC(C)C)c1` (stereo not given), 9.2%; in that of `Cc1ccc(-n2nc3cc(Cl)c(NC(=O)c4ccco4)cc3n2)cc1`, 15.7%. In the case of `COc1ccccc1N1CCN(C(=O)c2cc(-c3ccc(Br)cc3)on2)CC1` it was -12%; in that of `CC(C)(CNC(=O)c1cc(=O)[nH]c2ccccc12)N1CCOCC1`, 8%.

Turning to `CCOC(=O)c1sc(NC(=O)CCN2CCOCC2)c(C(=O)OCC)c1C`, the inhibition was 40.4%.

Regarding `COC(=O)c1ccc(Cc2ccccc2)o1`, the inhibition was -29.6%. For `CCC(=O)Nc1cccc(NC(=O)CSc2nnc(-c3ccc(NS(C)(=O)=O)cc3)n2C)c1`, the inhibition is 51.3% (active). In the case of `O=C(Nc1cccc2c1CCCC2)C1CCN(C(=O)NC2CCCCC2)CC1` it was 1.9%; in that of `CCOc1ccccc1NC(=O)CCN1CCN(S(=O)(=O)c2ccc(OC)cc2)CC1`, 41.4%. For the compound `Cc1ccc(C(=O)N2CCN(C3CCCCC3)CC2)s1`, the inhibition is 25.8%. For `CCn1c(SCC(=O)c2ccc(Cl)s2)nnc1-c1cccs1`, the inhibition was 69.2% (active).

In the case of `CCOC(=O)c1[nH]c2ccccc2c1N=C(C)N(CC)CC`, the inhibition was -6.5%. Take `O=C1CSC(=O)N1CCOCCN1C(=O)CSC1=O`: the inhibition is 7.2%. The value for `O=C(Nc1cc(N2CCOCC2)ncn1)NC1(C(F)(F)F)Oc2ccc(Cl)cc2O1` (stereo not given) was 21.6%; that for `COc1ccc(/C=N/Nc2nc3ccccc3o2)cc1OC` was -48.5%.

With `Cc1cccc(NC(=O)CSc2nnc(NC(=O)CN3CCOCC3)s2)c1`, the inhibition is 10.9%. As to `NC(=O)CSC1=Nc2ccccc2C2=NC(CCC(=O)NCc3ccc(F)cc3)C(=O)N12` (stereo not given), the inhibition was 16.8%. As for `O=C(NCc1ccccc1Cl)c1csc2c1CCCCC2`, the inhibition was -153%.

Turning to `CCOC(=O)c1csc(NC(=O)c2ccc(S(=O)(=O)N3CCCC3)cc2)n1`, the inhibition was -12.7%. In the case of `O=C(Nc1cc2ccccc2oc1=O)C1CCCCC1` it was 3.6%.

Turning to `NC(=O)c1ccccc1NC(=O)c1ccccc1F`, the inhibition was -7.7%.

As for `Cc1ccc(OCC(=O)Nc2ccc(-c3nc4ncccc4o3)cc2)cc1`, the inhibition is -6.6%. In the case of `CCOC(=O)c1c(NC(=O)c2ccc(N3CCOCC3)c([N+](=O)[O-])c2)sc(C)c1C` it was 7.5%; in that of `CCCn1c(=O)c2ccccc2n2c(SCC(=O)/C(C#N)=C(\C)N)nnc12`, 14.3%. On to `O=C(CNS(=O)(=O)c1ccc(Br)s1)NCc1ccc2c(c1)OCO2`, for which the inhibition is 95.8% (active).

As to `O=C(OCC(O)C(O)COC(=O)c1ccccc1)c1ccccc1` (stereo not given), the inhibition is 57.1% (active). In the case of `O=C(CSc1nnc(-c2ccco2)n1-c1ccccc1)NCCc1ccccc1` it was 30.9%; in that of `Cc1[nH]nc(-c2ccc(OCc3cnn(-c4ccccc4)c3)cc2O)c1Oc1ccc(Cl)cc1`, 66.2% (active); in that of `Cc1cc(NC(=O)CN2CCCC(C)C2)n(-c2nc3ccccc3s2)n1` (stereo not given), 22.2%. For `Cc1nn2c3ccccc3nc2n(C)c1=O`, the inhibition was -5.7%. In the case of `CC(=O)c1cc(C#N)c(SCC(=O)C(C)(C)C)nc1C` it was 22.5%. In the case of `COCc1[nH][nH]c(=O)c1C=Nc1ccc(F)cc1F` it was -10%. The value for `COc1ccc(S(=O)(=O)N2CCC(C(=O)N3CCOCC3)CC2)cc1OC` was 43.3%. Turning to `C=CCn1c(SCn2nnc3ccccc3c2=O)nnc1-c1ccc(Cl)cc1`, the inhibition is 67.1% (active).

Regarding `CCOC(=O)C1=C(c2ccccc2)N=C2SCC(=O)N2C1c1ccc(O)c(OC)c1` (stereo not given), the inhibition was 33.1%. Regarding `CSc1ncccc1C(=O)OCC(=O)N1CCOCC1`, the inhibition was -8%. In the case of `CCn1c(CSc2ncccn2)nnc1SCC(=O)N1c2ccccc2CC1C` (stereo not given) it was -1.7%; in that of `Cc1noc(C)c1COC(=O)c1cc2ccccc2cc1O`, 91.6% (active).

With `Cc1ccccc1CSCC(=O)NC(=O)NC(C)(C)C`, the inhibition is 62.3% (active).

With `CCCCCOC(=O)NCCOC(=O)Nc1ccc(C(=O)OCC)cc1`, the inhibition is 48%.

Regarding `C=CCSC1=C(C#N)C(c2cc(Br)c(O)c(OC)c2)CC(=O)N1` (stereo not given), the inhibition is 39.1%. As to `CCOC(=O)c1c(C)[nH]c(C(=O)COc2ccc3c(c2)OCO3)c1C`, the inhibition is 93% (active). In the case of `Cn1c(N)c(C(=O)COC(=O)C23CC4CC(CC(C4)C2)C3)c(=O)n(C)c1=O` it was 29.6%. In the case of `COc1ccccc1-c1nnc(SCC(=O)N2CC(C)CC(C)C2)o1` (stereo not given) it was -292%; in that of `CCC(=O)N1CCN=C1SCc1ccc(F)cc1`, 11%. In the case of `CCOCCCNC(=O)Cc1cc(=O)[nH]c(=O)[nH]1`, the inhibition is -6.2%. The value for `c1ccc(Cc2nn3c(Cn4cnc5ccccc54)nnc3s2)cc1` was 24.4%; that for `CNS(=O)(=O)c1cnccc1N1CCN(c2cccc(C)c2)CC1` was 57.7% (active); that for `COc1ccccc1CNC(=O)CCCn1c(=O)c2ccccc2n(CC(=O)NC2CCCC2)c1=O` was 44.7%. On to `CCC(C)(C)c1ccc(Oc2ccc(NC(=O)COC(=O)C3=COCCO3)cc2)cc1`, for which the inhibition is 76.1% (active).

With `Cc1cc(OC(=O)c2c(Cl)cccc2Cl)nc(C)n1`, the inhibition is 2.9%. In the case of `CCn1nc(NC(=O)c2ccco2)c2cc3ccc(C)cc3nc21`, the inhibition is 19.8%. For the compound `CCC(=O)NC(NCC1CCCO1)C(Cl)(Cl)Cl` (stereo not given), the inhibition is 15.6%. In the case of `Cc1ccc(NC(=O)CCN2CCc3ccccc3C2)cc1` it was 11.4%. Take `N#CCCN1CCN(S(=O)(=O)c2ccc(S(=O)(=O)NC3CCCCC3)cc2)CC1`: the inhibition was 58% (active). In the case of `CCOc1ccc(C(C)C)cc1S(=O)(=O)n1nc(C)cc1C` it was 91.3% (active); in that of `CCCn1c(O)c(CN2CCCC(C)C2)c(C)c(C#N)c1=O` (stereo not given), 5.2%. As for `Cc1c2cn[nH]c(=O)c2c(C)n1Cc1ccc(F)cc1`, the inhibition was 6.2%. For the compound `Cc1cc(NC(=O)COc2ccc(Cl)cc2Cl)n(CCC#N)n1`, the inhibition is 16.2%.

For the compound `CCN(c1ccccc1)S(=O)(=O)c1ccc(NC(=O)C(C)(C)C)cc1`, the inhibition was 31.5%. For the compound `CCOc1ccc(NC(=O)C2CC(=O)N=C(N)S2)cc1` (stereo not given), the inhibition is -2.4%. The value for `CCCc1ccc(OCC(=O)NNC(=S)NC(=O)c2ccco2)cc1` was 65.8% (active); that for `Cc1ccc(N2CCN(c3ccc(C)cc3)C2c2ccccn2)cc1` was 1.3%. For `NC(=O)C1(N2CCCCC2)CCN(C(=O)c2ccc(C#Cc3ccccc3)o2)CC1`, the inhibition was 71.6% (active). With `Cc1cc(C(=O)OCC(=O)Nc2ccc(F)c(F)c2)c(C)o1`, the inhibition is 61.2% (active).

The values above are taken from PubChem BioAssay AID777 (Sanford-Burnham Center for Chemical Genomics, 2007).
